Several values for one entry are separate records, joined by “and”; a condition that tells them apart may be missing. Equal values may be shown once.
Key:
Assay in all cases: cell viability relative to vehicle control; higher = less cytotoxic
Details in all cases: 10 µM
[1] = test system: K562
Procedure, shortened: (§1)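 Four leukaemia lines, as CRISPR-edited mutant clones and isogenic wild-type clones, were tested against Selleck bioactive, kinase and epigenetic probe libraries after removal of identity-inconsistent compounds. Cells were exposed to a single 10 µM dose for 48 h, and CellTiter-Glo luminescence was then read. Viability was calculated relative to the on-plate vehicle control.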

[2] = test system: MARIMO
Procedure, shortened: as §1

[3] = test system: MOLM14
Procedure, shortened: as §1

[4] = test system: OCI-AML2
Procedure, shortened: as §1

Structure (SMILES)	cell viability ([1]; SRSF2 genotype: SRSF2 P95H/wt)	cell viability ([1]; SRSF2 genotype: SRSF2 wt/wt) [%]	cell viability ([2]; SRSF2 genotype: SRSF2 P95H/wt) [%]	cell viability ([2]; SRSF2 genotype: SRSF2 wt/wt) [%]	cell viability ([3]; SRSF2 genotype: SRSF2 P95H/wt) [%]	cell viability ([3]; SRSF2 genotype: SRSF2 wt/wt) [%]	cell viability ([4]; SRSF2 genotype: P95H/wt) [%]	cell viability ([4]; SRSF2 genotype: wt/wt) [%]
CC[C@H]1OC(=O)[C@H](C)[C@@H](O[C@H]2C[C@@](C)(OC)[C@@H](O)[C@H](C)O2)[C@H](C)[C@@H](O[C@@H]2O[C@H](C)C[C@H](N(C)C)[C@H]2O)[C@](C)(OC)C[C@@H](C)C(=O)[C@H](C)[C@@H](O)[C@]1(C)O [Clarithromycin (Biaxin, Klacid)]	105% and 111%	107	99	102	99.6	104	108	91.7
C[C@@H]1O[C@@H](OC[C@H]2O[C@@H](Oc3cc(O)c4c(=O)cc(-c5ccc(O)cc5)oc4c3)[C@H](O[C@@H]3O[C@@H](C)[C@H](O)[C@@H](O)[C@H]3O)[C@@H](O)[C@@H]2O)[C@H](O)[C@H](O)[C@H]1O [ligustroflavone]	103%	106	97.1	105	90.7	103	107	108
CC(C)(C)n1nc(-c2ccc(Cl)cc2)c2c(N)ncnc21	56.2% and 78.5%	63.3	84.6	104	66	67.3	80	78.3
Cc1ccnc(NS(=O)(=O)c2ccc(N)cc2)n1 [Sulfamerazine]	99.9% and 106%	101	105	104	99.7	107	107	89.9
CC/C(=C(\c1ccc(O)cc1)c1ccc(OCCN(C)C)cc1)c1ccccc1 [4-Hydroxytamoxifen]	27.4% and 32.6%	28	55.8	53.5	32.9	27.8	22.6	39.5
O=C(O)C(Cc1ccccc1[N+](=O)[O-])=NNc1nc(-c2ccc(Cl)c(Cl)c2)cs1	95.8% and 93.5%	87.9	94.2	114	91.8	92.2	84.8	94
CCCC1CC(C(=O)NC(C(C)Cl)C2OC(SC)C(O)C(O)C2O)N(C)C1 (configuration not stated) [Clindamycin alcoholate]	104% and 98%	102	98.5	107	103	108	107	98.6
O=C(C=Cc1ccccc1)NC(NC(=S)Nc1ccc(Cl)cc1)C(Cl)(Cl)Cl (configuration not stated)	81.5% and 86.5%	86.9	102	104	90.4	96	99.1	100
COc1cccc(-c2cc(NCc3ccc4c(c3)OCO4)nc(N)n2)c1 [Wnt agonist 1]	9.55% and 31.1%	26.2	8.72	9.19	7.29	4.03	11	13.1
